Source: PubChem (The Scripps Research Institute Molecular Screening Center)
TTR transcr act = TTR transcription activators in neuroblastoma reporter cells, primary screen, cell-based, luminescence, SH-SY5Y, TTR promoter Gaussia luciferase. 100% = recombinant luciferase protein wells. activation, % at 16.7 µM. 1.3% of 92,000 active. AID 1117267, 2014;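 active = activation above the mean of all tested compounds plus 3 SD, cut at about 9.5% in these data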;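 note: cells exposed to compounds for one day before reading; 0% = median of all test compound wells on the plate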
TTR inh HuH7 = TTR promoter reporter inhibitors in hepatoma cells, counter-screen for TTR transcription activator project, cell-based, luminescence, HuH7 hepatoma. AID 1117279, 2014. inhibition, % at 16.7 µM. HuH7 TTR promoter-Gaussia luciferase reporter. shares compounds with TTR transcr act. 4% of 1,100 active;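 active = average inhibition above the solvent-only control wells' mean plus 3 SD, cut at about 15% in these data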;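 note: 0% = cells with DMSO only and 100% = cells with inhibitor control FD; inhibitors lower well luminescence so higher value means more inhibition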
TTR up confirm = TTR transcription activators, retest, confirmation, cell-based, luminescence, SH-SY5Y, triplicate | shares compounds with TTR transcr act | SHSY5Y TTR promoter Gaussia luciferase; 100% = purified Lucia enzyme wells, no cells | activation, % at 16.7 µM | 1,100 tested, under 10 active;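 active = mean activation above a set limit taken from the earlier primary screen, cut at about 11% in these data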;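 note: 0% = DMSO-treated cells and 100% = recombinant Lucia luciferase without cells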
An asterisk follows results filed as active. Many of the other results were omitted from the sample, so hits are more common in it than they were.

SMILES	TTR transcr act	others
Cc1cc2nc(C3CCCCC3)c(Cc3cccc(F)c3)n2c(C)c1Br	1.4
CCOC(=O)c1nn(-c2ccccc2)c(=O)cc1SC(C)C	1.4
CC(C)(C)OC(=O)N[C@H]1C=C[C@@H](CC(=O)OCC(F)(F)F)C1	1.4
CCCCNC(=O)C1(C)CCC(=O)N1CC(F)(F)F (configuration not stated)	-0.1
CCC[C@H]1[C@@H](NC(=O)c2ccc(N(C)C)cc2)CC[C@@]23CCCN2C(=O)CCC[C@@H]13	-0.1
COCCCNC(=O)/C=C/[C@H]1O[C@@H](n2cnc3c(NC(=O)c4ccccc4)ncnc32)[C@H](O)[C@@H]1O	3.0
Cc1ccc(S(=O)(=O)N2O[C@@H](c3ccccc3)C[C@H]2CON2C(C)(C)CCCC2(C)C)cc1	-0.9
CCN(CC(=O)NC(C)C)Cc1nc2sc3c(c2c(=O)[nH]1)CCC3	13.0*	TTR inh HuH7=-19.8;TTR up confirm=-0.5
CC1(c2nnnn2Cc2ccccc2)CCC(=O)N1CC(F)(F)F (configuration not stated)	-0.6
COc1cc(C(=O)N2C[C@H]3CC[C@H]2C3)ccc1OC1CCN(C(C)=O)CC1	0.0
Cc1ccc(N(CC(=O)N2CCN(Cc3ccccc3)CC2)S(C)(=O)=O)cc1C	-0.7
COC(=O)[C@]12C[C@H](CC(=O)NCCCCc3ccccc3)C(=O)N(Cc3ccccc3)C1=C[C@H](COCc1ccccc1)O[C@@H]2C	-0.9
CC(C)(C)c1ccc(OCC(=O)NCCN2CCOCC2)cc1	5.3
O=C(COc1ccccc1)N1CCN(c2ccccc2)CC1	1.6
CN(CC(=O)NC(=O)NC(C)(C)C)CC(=O)Nc1ccccc1Cl	3.3
COCCCN1C(=O)C(CC(=O)NCCCN(C)C)CC(C(=O)N(C(C)C)C(C)C)=C1C (configuration not stated)	0.2
COC(CNC(=O)[C@H](Cc1ccccc1)NC1(C(=O)NC2CCCCC2)CCCC1)OC	-0.2
COC(=O)[C@]12C[C@H](CC(=O)NCc3cccc(C(F)(F)F)c3)C(=O)N(Cc3ccco3)C1=C[C@H](C(C)C)O[C@@H]2C1CC1	0.4
CC(=O)c1ccc(NC(=O)Nc2sc(NS(=O)(=O)c3ccccc3)nc2C)cc1	29.8*	TTR inh HuH7=-6.1;TTR up confirm=2.1
CCOC(=O)Cn1c(=O)oc2cc(S(=O)(=O)NC(C)(C)CC)ccc21	0.3
O=C(/C=C/[C@H]1O[C@@H](n2cnc3c(NC(=O)c4ccccc4)ncnc32)[C@H](O)[C@@H]1O)NCCc1c[nH]c2ccccc12	-0.9
CC(Oc1ccccc1)C(=O)N1CCN(c2ccc(N3CCCCC3)nn2)CC1 (configuration not stated)	-0.5
CCC(c1nnnn1Cc1ccco1)N(Cc1ccccc1OC)Cc1cc2cc(C)ccc2[nH]c1=O (configuration not stated)	6.6
Cn1c(NC(=O)c2ccc(C(C)(C)C)cc2)cc(=O)n(C)c1=O	-0.4
O=C(COC(=O)C1=COCCO1)Nc1cccc(S(=O)(=O)N2CCOCC2)c1	14.5*	TTR inh HuH7=-6.8;TTR up confirm=0.0
SMILES	TTR transcr act	others
CCC(C)NCCCCOc1ccc(Br)cc1 (configuration not stated)	10.5*	TTR inh HuH7=-5.8;TTR up confirm=0.1
CCOc1ccc(NC(=O)CN2CCN(CC(=O)Nc3ccc(C(=O)OC)cc3)CC2)cc1	-1.0
O=C(NN1C(=O)C2C3C=CC(C3)C2C1=O)c1ccccc1 (configuration not stated)	0.0
C#CC1(NC(=O)NC(C)C)CCCCC1	1.9
Nc1ccc(S(=O)(=O)Nc2nccc(/C=C/c3cccc(Br)c3)n2)cc1	-0.9
O=C(NC(=S)NC1CCSC1=O)c1cccs1 (configuration not stated)	4.1
CCSc1nc2ccccc2n1CC(N)=O	-0.2
Cc1ccccc1NC(=O)C1C2CCC(O2)C1C(=O)O (configuration not stated)	1.9
CCOC(=O)NC(CC(=O)O)c1ccc(OCC)cc1 (configuration not stated)	1.6
O=C(CSc1oc(-c2ccco2)nc1S(=O)(=O)c1ccccc1)NCC1CCCO1 (configuration not stated)	11.7*	TTR inh HuH7=-6.9;TTR up confirm=-0.1
Cc1ccccc1NC(=O)C1Cc2ccccc2CN1C(=O)OCc1ccccc1 (configuration not stated)	10.8*	TTR inh HuH7=-11.7;TTR up confirm=-1.0
CCN(CC)CCOCCOc1ccccc1F	-0.6
CCOC(=O)c1c(C)[nH]c(C)c1C(=O)COC(=O)c1ccc(O)cc1	-1.4
COC(=O)[C@]12C[C@H](CC(=O)NCCC(C)C)C(=O)N(Cc3ccco3)C1=C[C@H](C1CCCC1)O[C@@H]2C	0.5
Cc1cccc(C(=O)Nc2nccs2)c1[N+](=O)[O-]	40.4*	TTR inh HuH7=-6.9;TTR up confirm=-0.1
CCN(CC)c1ccc(/C=N/NC(=O)c2ccc([N+](=O)[O-])cc2)cc1	0.0
O=C(Nc1ccc(-c2cnco2)cc1)c1ccccc1	14.2*	TTR inh HuH7=-17.9;TTR up confirm=-0.2
Cc1ccc(NC(=O)c2ncn(CCCNCc3ccccc3)n2)cc1C	13.2*	TTR inh HuH7=-10.5;TTR up confirm=0.5
COc1ccc(-c2csc3nc(-c4cccnc4)nc(N4CCC(C(N)=O)CC4)c23)cc1OC	-1.7
COc1ccc(-n2c(N)c(C(=O)NCc3cccnc3)sc2=S)cc1	9.9*	TTR inh HuH7=-24.2;TTR up confirm=0.4
Cc1cc(C)n(CCCC(=O)O)n1	-1.6
Cc1cccc(C)c1NC(=O)C1c2ccccc2OCC(=O)N1Cc1ccco1 (configuration not stated)	2.0
COC(=O)[C@]12C[C@H](CC(=O)N3CCC(c4ccccc4)CC3)C(=O)N(Cc3ccc(Cl)cc3Cl)C1=C[C@H](COCc1ccccc1)O[C@@H]2C	-1.7
C#Cc1ccc([C@H]2C=C(C(=O)O)O[C@@H](OCCCCO)C2)cc1	5.3
CCc1cc(=O)oc2cc(OCC(=O)NCCCn3ccnc3)c(Cl)cc12	-0.7
SMILES	TTR transcr act	others
CCOC(=O)CN1NC2(CCCCCC2)NC1=S	0.0
COc1ccc(/C=C/C(=O)OCC(=O)c2ccc3c(c2)NC(=O)CO3)c(OC)c1	0.3
Cc1ccc(S(=O)(=O)Nc2nsc(N)n2)cc1	0.9
Cn1c(=O)c([N+](=O)[O-])c(N2CCN(Cc3ccc4c(c3)OCO4)CC2)c2ccccc21	-3.0
O=C1CSC(=S)N1c1ccccc1	1.7
COc1ccc(S(=O)(=O)N2CCC(C(=O)NCCC(=O)Nc3cccc(Cl)c3)CC2)cc1	0.1
Cc1ccc2c(COC(=O)C3CC(=O)N(c4ccc5c(c4)OCCO5)C3)cc(=O)oc2c1 (configuration not stated)	-1.8
COc1ccc(C(=O)C2CCN(C(=O)c3ccco3)CC2)cc1	10.7*	TTR inh HuH7=10.9;TTR up confirm=-1.1
Cc1cccc(OCC(=O)N(C)CC(=O)Nc2cccc(F)c2)c1C	-1.3
CC(C)[C@H]1/C(=C/C2CC2)N2C(=O)C[C@H](c3cccc(C(F)(F)F)c3)N=C2N1Cc1ccc2c(c1)OCO2	-0.3
O=C(Nc1ccc(F)cc1)N(Cc1cccs1)Cc1cc2cc3c(cc2[nH]c1=O)OCO3	27.5*	TTR inh HuH7=-27.0;TTR up confirm=0.1
CSc1ncccc1C(=O)OCc1ccccc1F	4.6
O=C(CCN1CCOCC1)Nc1cc(C(=O)Nc2ccccc2F)ccc1N1CC2CC(C1)c1cccc(=O)n1C2 (configuration not stated)	0.5
CNC(=O)c1sc(=S)n(-c2ccc(OC)cc2)c1N	0.2
